# Inconclusive results are not listed. Entries that show only a call come without a potency. The source made the active and inactive calls. Unless noted, calls follow the shape of the dose curve; as a rule, active = well fitted inhibition curve with a large enough effect; inconclusive = small, poorly fitted or top-dose-only effect; inactive = no such curve, though single readings can be large or run the other way.
# Tested on: not listed separately
# Assay: S16 Schwann cell PMP22 intronic element beta-lactamase assay (AID 624044; calls by dose curve; also: nearly all actives have a fitted effect of over 15% in size)
# Conditions: S16 rat Schwann cells, PMP22 element beta-lactamase FRET, 24 h; series mostly up to 38.3 µM
# Procedure, shortened: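 Beta-lactamase reporter under a PMP22 intronic regulatory element in stable S16 rat Schwann cells; 24 h compound exposure. 460 nm blue signal normalized between DMSO (0%) and potassium clavulanate, with 535 nm FRET tracking viability; curves classed by r2 and response.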
row,Compound,outcome
1,c1ccc(C2CN3CCSC3=N2)cc1 (stereo unspecified),inactive
2,CCCCCCCCCCCCCCC[C@H](O)[C@H](N)CO,inactive
3,CCCCCCCCCCCCCCCCCCOC[C@H](COP(=O)([O-])OCC[N+](C)(C)C)OC,inactive
4,CC(O)C(O)[C@H]1CNc2nc(N)[nH]c(=O)c2N1 (stereo partly specified),inactive

# Molecular target: Glutaminase kidney isoform, mitochondrial (Homo sapiens) (UniProt O94925)
# Assay: qHTS for Inhibitors of Glutaminase (GLS): LOPAC Validation (AID 624146);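 also: glutamate product detected by oxidase and peroxidase coupled Amplex red fluorescence gain; nearly all actives have a fitted effect of over 60% in size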
# Conditions: glutaminase enzyme activity inhibition; series mostly up to 46.1 µM
# Procedure, shortened: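 Human kidney-isoform GLS in 45 mM KH2PO4 pH 8.2, 0.02% Tween-20, with compound, started with 1mM L-Glutamine (added stock). Glutamate oxidase/HRP/Amplex red coupled fluorescence read at start and after 30 min at RT.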
# Chain of Glutaminase kidney isoform, mitochondrial (Homo sapiens) (O94925 whole entry, looked up, canonical isoform): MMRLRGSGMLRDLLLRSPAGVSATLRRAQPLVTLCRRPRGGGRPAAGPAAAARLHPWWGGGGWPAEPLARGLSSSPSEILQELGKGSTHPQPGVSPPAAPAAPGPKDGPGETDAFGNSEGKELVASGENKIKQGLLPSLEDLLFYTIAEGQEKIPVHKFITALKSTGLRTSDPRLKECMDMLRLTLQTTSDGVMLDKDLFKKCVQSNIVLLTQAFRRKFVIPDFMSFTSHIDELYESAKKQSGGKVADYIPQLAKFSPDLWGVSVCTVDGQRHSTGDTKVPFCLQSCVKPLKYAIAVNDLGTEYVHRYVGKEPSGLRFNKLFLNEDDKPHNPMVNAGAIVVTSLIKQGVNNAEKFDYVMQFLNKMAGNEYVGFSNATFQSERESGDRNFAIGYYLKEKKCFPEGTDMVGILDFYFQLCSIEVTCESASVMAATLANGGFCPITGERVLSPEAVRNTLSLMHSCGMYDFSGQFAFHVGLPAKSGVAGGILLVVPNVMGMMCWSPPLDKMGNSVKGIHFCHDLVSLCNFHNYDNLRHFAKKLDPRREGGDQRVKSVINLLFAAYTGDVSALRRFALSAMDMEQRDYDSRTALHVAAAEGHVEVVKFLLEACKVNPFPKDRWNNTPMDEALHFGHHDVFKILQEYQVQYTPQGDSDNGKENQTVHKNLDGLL
row,Compound,Potency
1,NC(Cc1cccc(-c2ccccc2CP(=O)(O)O)c1)C(=O)O (stereo unspecified),inactive
2,Brc1c(Br)c(Br)c2[nH]cnc2c1Br,inactive
3,N[C@H](C(=O)O)[C@H](Cc1ccccc1)C(=O)O,inactive
4,c1ccc(C2CN3CCSC3=N2)cc1 (stereo unspecified),inactive
5,N=C(N)c1ccc(OCCCCCOc2ccc(C(=N)N)cc2)cc1 (tested in a mixture with another compound),inactive
6,CCCCCCCCCCCCCCC[C@H](O)[C@H](N)CO,inactive
7,NC[C@@H]1O[C@H](c2ccccc2)Cc2c1ccc(O)c2O,inactive
8,COc1ccc(-c2cc3ncc(C)n3c(Nc3ncccc3C(N)=O)n2)cc1OC,inactive
9,C[C@H]1CC2C3CCC4=CC(=O)C=C[C@]4(C)[C@@]3(Cl)[C@@H](O)C[C@]2(C)[C@@]1(O)C(=O)CO (stereo partly specified),inactive
10,C=CCN1CCc2cc(O)c(O)cc2C(c2ccccc2)C1 (stereo unspecified),inactive
11,Nc1ncnc2c1nc(Sc1ccc(Cl)cc1)n2[C@H]1OC2COP(=O)(O)O[C@@H]2C1O (stereo partly specified),inactive
12,CN1CCCC1CCOC(C)(c1ccccc1)c1ccc(Cl)cc1 (stereo unspecified),inactive
13,CCCn1c(=O)c(C)cn2nc(N)nc12,inactive
14,COc1ccc(CCn2nnnc2C2(c3ccc(C)cc3)CC2)cc1,inactive
15,O=c1cc(-c2ccccc2)[nH]c2nc(Cl)ccc12,inactive
16,CSc1nc(N)c2ncn([C@@H]3O[C@H](COP(=O)(O)OP(=O)(O)O)C(O)[C@H]3O)c2n1 (stereo partly specified),inactive
17,NCC(O)C1CCCCCCC1 (stereo unspecified),inactive
18,CC(C)NC[C@H](O)COc1ccc(CC(N)=O)cc1,inactive
19,CN1CC(O)C(O)C(O)C1CO (stereo unspecified),inactive
20,Nc1nc2c(nc(Br)n2C2OC3COP(=O)(O)O[C@@H]3C2O)c(=O)[nH]1 (stereo partly specified),inactive
21,CCCCCCCCCCCCCCCCCCOC[C@H](COP(=O)([O-])OCC[N+](C)(C)C)OC,inactive
22,CC(O)C(O)[C@H]1CNc2nc(N)[nH]c(=O)c2N1 (stereo partly specified),inactive

# Source: PubChem BioAssay (NCATS)
